# Experimental data as given in PubChem BioAssay (NCI).
# “And” between values parts separate entries of the source, which are not always exact repeats. Equal values may be shown once. About 83,000 compounds went through this panel and 20% of them were active in at least one assay; those are over-represented in the sample as a whole.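 Testing used 96-well plates and a 48-hour single-concentration exposure. Example: -40 means 40% of the starting cells died.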 Unmarked numbers belong to inactive results. The source made the active and inactive calls. The calls were made as follows: active = growth percent below 10; inactive = the rest.
# Tested on: MDA-MB-468 breast
# Assay: NCI-60 one-dose screen, 48 h (100 = growth as untreated, 0 = no growth, -100 = all killed)
# Details: 10 µM unless noted
row,SMILES,growth
1,CCCCCCCCCCC(=O)CCCCCCCCCC,107%
2,NC(N)=N/N=C/CO,107%
3,NC(N)=N/N=C/c1ccc(-c2ccc(-c3cc(Cl)cc(Cl)c3)s2)cc1,-47.1% (active)
4,Fc1c[c-]c(-c2ccccn2)c(F)c1.Fc1c[c-]c(-c2ccccn2)c(F)c1.[Cl][Pt+].[Cl][Pt+].c1ccc([PH+](C[PH+](c2ccccc2)c2ccccc2)c2ccccc2)cc1,-2.28% (active)
5,CCCCc1ccc(C(N)=O)nc1,85%
6,Nc1cc(N)c(N=Nc2ccc(S(=O)(=O)O)cc2)cc1N=Nc1ccc(-c2ccc(N=Nc3ccc(O)c(C(=O)O)c3)cc2)cc1,97.6%
7,C=C(C)[C@@H]1CC[C@]2(C(=O)N3CCN(C)CC3)CC[C@]3(C)[C@H](CC[C@@H]4[C@@]5(C)CC[C@H](OCCC#N)C(C)(C)[C@@H]5CC[C@]43C)[C@@H]12,69.4%
8,N[C@@H](CC/[N+]([O-])=N/O)C(=O)O,97.4%
9,CC(O)c1ncc(/C=C2\SC(=S)N(Cc3ccccc3)C2=O)s1 (centres undefined),65.6%
10,COc1ccc(C(=O)C(O)c2ccc(OC)cc2)cc1 (centres undefined),101% and 96.3%
11,O=C1OC(Cc2ccccc2)C1c1ccccc1 (centres undefined),97.4%
12,NC(=O)c1ccc(C2C3=C(CCCC3=O)OC3=C2C(=O)c2ccccc2C3=O)cc1 (centres undefined),-30.6% (active)
13,CCN(CC)CCn1c2ccc(OC)cc2c2sc3cc(O)ccc3c(=O)c21,60.3%
14,CC(=O)n1nc(C(=O)OC(C)C)c2cc(C)c(C)cc21,92.9%
